# According to PubChem BioAssay (NCI):
# About 79,000 compounds went through this panel and 15% of them were active in at least one assay; those are over-represented in the sample as a whole. A number with no mark means an inactive call. Active and inactive are the calls of the source. No stated cut-off is given here; in the data, active means growth inhibition above about 70%; inactive means the rest.
# How the values were obtained:
# [1] = NCI Yeast Anticancer Drug Screen. Data for the rad52 strain (AID 147);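 further: 0% = growth of vehicle-treated control cultures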; details: S. cerevisiae rad52 mutant growth inhibition, stronger effect = higher value
# In short: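 DNA repair-defective yeast; compound exposure; growth scored against vehicle controls.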
# [2] = NCI Yeast Anticancer Drug Screen. Data for the wt1 strain (AID 149);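 further: 0% = growth of vehicle-treated wt1 cultures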; details: S. cerevisiae wt1 strain (SPY 50644) growth inhibition, stronger effect = higher value
# In short: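 Growth inhibition read against vehicle controls after compound exposure of the wt1 yeast strain.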
# [3] = NCI Yeast Anticancer Drug Screen. Data for the rad50EPP+ strain (AID 151);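 further: 0% = growth of vehicle-treated control cultures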; details: S. cerevisiae rad50 mutant strain, stronger effect = higher value
# In short: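 rad50EPP+ yeast treated with test compounds. Readout: growth vs vehicle control.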
# [4] = NCI Yeast Anticancer Drug Screen. Data for the mgt1 strain (AID 153); details: S. cerevisiae mgt1 mutant growth inhibition, stronger effect = higher value
# In short: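 Growth inhibition relative to vehicle controls was scored for the mgt1 yeast strain after compound exposure.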
# [5] = NCI Yeast Anticancer Drug Screen. Data for the rad50 strain (AID 155);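 further: 0% = growth of vehicle-only cultures of the same strain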; details: S. cerevisiae rad50 strain growth inhibition, stronger effect = higher value
# In short: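 Readout: growth inhibition relative to vehicle-treated cultures. Compound exposure was carried out in a genetically defined yeast strain deficient in DNA damage repair.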
# [6] = NCI Yeast Anticancer Drug Screen. Data for the mec2-1 strain (AID 157); details: S. cerevisiae mec2-1 strain, stronger effect = higher value
# In short: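 Growth inhibition is read against vehicle-treated controls after compound exposure of the mec2-1 yeast strain, which is defective in DNA damage repair or cell cycle control.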
# [7] = NCI Yeast Anticancer Drug Screen. Data for the rad14 strain (AID 159);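 further: 0% = growth of vehicle-treated control cultures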; details: S. cerevisiae rad14 strain growth inhibition, stronger effect = higher value
# In short: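 Growth inhibition vs vehicle controls; genetically altered yeast strain (DNA damage repair defect) treated with test compounds.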
# [8] = NCI Yeast Anticancer Drug Screen. Data for the sgs1 mgt1 strain (AID 161);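 further: 0% = growth of cultures given vehicle only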; details: S. cerevisiae sgs1 mgt1 strain, stronger effect = higher value
# In short: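 Percent growth inhibition was derived by comparing compound-exposed mutant yeast with vehicle-exposed cultures. The strain carries alterations in DNA damage repair.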
# [9] = NCI Yeast Anticancer Drug Screen. Data for the CLN2oe strain (AID 163);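 further: 0% = growth of vehicle-only control cultures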; details: S. cerevisiae CLN2oe strain, stronger effect = higher value
# In short: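 Compound-treated yeast; growth vs vehicle ctrl = % inhibition. Genetically altered strain (cell-cycle control).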
# [10] = NCI Yeast Anticancer Drug Screen. Data for the cln2 rad14 strain (AID 165);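 further: 0% = growth equal to vehicle treated cultures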; details: S. cerevisiae cln2 rad14 strain, stronger effect = higher value
# In short: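 Growth inhibition, relative to vehicle-treated controls, is the read-out. The test organism is a yeast strain with defined genetic alterations, cln2 rad14.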
# [11] = NCI Yeast Anticancer Drug Screen. Data for the bub3 strain (AID 167); details: S. cerevisiae bub3 mutant strain, stronger effect = higher value
# In short: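 Readout: yeast growth inhibition, expressed relative to vehicle-only wells. The test organism is a mutant strain from a panel with lesions in DNA repair or checkpoint genes.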
# [12] = NCI Yeast Anticancer Drug Screen. Data for the wt2 strain (AID 169);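 further: 0% = growth of vehicle-treated yeast cultures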; details: S. cerevisiae wt2 strain growth inhibition, stronger effect = higher value
# In short: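 Compound exposure of yeast; growth compared with vehicle controls; inhibition reported.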
# [13] = NCI Yeast Anticancer Drug Screen. Data for the mlh1 strain (AID 171);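 further: 0% = growth of vehicle-treated control cultures of the same strain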; details: S. cerevisiae mlh1 strain growth inhibition, stronger effect = higher value
# In short: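 Compounds are applied to a genetically altered yeast strain, and its growth is compared with that of vehicle-treated cultures to give percent inhibition.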
# [14] = NCI Yeast Anticancer Drug Screen. Data for the sgs1 strain (AID 173);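 further: 0% = growth of vehicle-only control cultures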; details: S. cerevisiae sgs1 mutant, stronger effect = higher value
# In short: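 Compounds applied to genetically altered yeast; growth compared with vehicle-treated cultures to give % inhibition.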
# [15] = NCI Yeast Anticancer Drug Screen. Data for the mlh1 rad18 strain (AID 175); details: S. cerevisiae mlh1 rad18 strain growth inhibition, stronger effect = higher value
# In short: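 Cells of a genetically altered yeast strain, deficient in DNA damage repair, were treated with compound. Their growth was then compared with that of vehicle-treated cultures to give inhibition.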
# [16] = NCI Yeast Anticancer Drug Screen. Data for the rad18 strain (AID 177); details: S. cerevisiae rad18 mutant growth inhibition, stronger effect = higher value
# In short: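 Compounds are applied to a repair-deficient yeast strain, and growth is compared with that of vehicle-treated cultures to give percent inhibition.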
# [17] = at 5.0 µM (retest, dose inferred, filed as 0.5)
# [18] = at 50.0 µM (retest, dose inferred, filed as 5.0)
smiles,measurement,setting,value
CC(C)C(c1ccccc1)c1ccccc1,growth inhibition,[1]; at 1.2 µM,4%
same,growth inhibition,[1]; at 3.7 µM,9%
same,growth inhibition,[1]; at 11.0 µM,9%
same,growth inhibition,[1]; at 33.0 µM,8%
same,growth inhibition,[1]; at 100.0 µM,77% (active)
same,growth inhibition,[2]; at 1.2 µM,-1%
same,growth inhibition,[2]; at 3.7 µM,-1%
same,growth inhibition,[2]; at 11.0 µM,0%
same,growth inhibition,[2]; at 33.0 µM,-2%
same,growth inhibition,[2]; at 100.0 µM,49%
same,growth inhibition,[3]; at 1.2 µM,3%
same,growth inhibition,[3]; at 3.7 µM,6%
same,growth inhibition,[3]; at 11.0 µM,14%
same,growth inhibition,[3]; at 33.0 µM,43%
same,growth inhibition,[3]; at 100.0 µM,93% (active)
same,growth inhibition,[4]; at 1.2 µM,0%
same,growth inhibition,[4]; at 3.7 µM,0%
same,growth inhibition,[4]; at 11.0 µM,-1%
same,growth inhibition,[4]; at 33.0 µM,-6%
same,growth inhibition,[4]; at 100.0 µM,55%
same,growth inhibition,[5]; at 1.2 µM,1%
same,growth inhibition,[5]; at 3.7 µM,18%
same,growth inhibition,[5]; [17],-144%
same,growth inhibition,[5]; at 11.0 µM,9%
same,growth inhibition,[5]; at 33.0 µM,10%
same,growth inhibition,[5]; [18],70% (active)
same,growth inhibition,[5]; at 50.0 µM,10%
same,growth inhibition,[5]; at 100.0 µM,93% (active)
same,growth inhibition,[6]; at 1.2 µM,2%
same,growth inhibition,[6]; at 3.7 µM,3%
same,growth inhibition,[6]; [17],-50%
same,growth inhibition,[6]; at 11.0 µM,-10%
same,growth inhibition,[6]; at 33.0 µM,1%
same,growth inhibition,[6]; [18],-32%
same,growth inhibition,[6]; at 50.0 µM,49.4%
same,growth inhibition,[6]; at 100.0 µM,99% (active)
same,growth inhibition,[7]; at 1.2 µM,-1%
same,growth inhibition,[7]; at 3.7 µM,-5%
same,growth inhibition,[7]; at 11.0 µM,2%
same,growth inhibition,[7]; at 33.0 µM,7%
same,growth inhibition,[7]; at 100.0 µM,70% (active)
same,growth inhibition,[8]; [17],-54%
same,growth inhibition,[8]; [18],-37%
same,growth inhibition,[8]; at 50.0 µM,52.2%
same,growth inhibition,[9]; at 1.2 µM,-5%
same,growth inhibition,[9]; at 3.7 µM,-1%
same,growth inhibition,[9]; at 11.0 µM,2%
same,growth inhibition,[9]; at 33.0 µM,1%
same,growth inhibition,[9]; at 100.0 µM,69%
same,growth inhibition,[10]; [17],-52%
same,growth inhibition,[10]; [18],-33%
same,growth inhibition,[10]; at 50.0 µM,16%
same,growth inhibition,[11]; at 1.2 µM,-6%
same,growth inhibition,[11]; at 3.7 µM,1%
same,growth inhibition,[11]; [17],-67%
same,growth inhibition,[11]; at 11.0 µM,-4%
same,growth inhibition,[11]; at 33.0 µM,-4%
same,growth inhibition,[11]; [18],44%
same,growth inhibition,[11]; at 50.0 µM,-0.75%
same,growth inhibition,[11]; at 100.0 µM,66%
same,growth inhibition,[12]; at 1.2 µM,-2%
same,growth inhibition,[12]; at 3.7 µM,-2%
same,growth inhibition,[12]; at 11.0 µM,-1%
same,growth inhibition,[12]; at 33.0 µM,1%
same,growth inhibition,[12]; at 100.0 µM,56%
same,growth inhibition,[13]; at 1.2 µM,3%
same,growth inhibition,[13]; at 3.7 µM,0%
same,growth inhibition,[13]; at 11.0 µM,0%
same,growth inhibition,[13]; at 33.0 µM,2%
same,growth inhibition,[13]; at 100.0 µM,60%
same,growth inhibition,[14]; at 1.2 µM,-1%
same,growth inhibition,[14]; at 3.7 µM,-3%
same,growth inhibition,[14]; at 11.0 µM,-3%
same,growth inhibition,[14]; at 33.0 µM,-3%
same,growth inhibition,[14]; at 100.0 µM,99% (active)
same,growth inhibition,[15]; [17],-113%
same,growth inhibition,[15]; [18],-101%
same,growth inhibition,[15]; at 50.0 µM,29.2%
same,growth inhibition,[16]; at 1.2 µM,3%
same,growth inhibition,[16]; at 3.7 µM,-1%
same,growth inhibition,[16]; at 11.0 µM,3%
same,growth inhibition,[16]; at 33.0 µM,3%
same,growth inhibition,[16]; at 100.0 µM,59%
